Where a name gives a salt, the structure may show the parent alone. ± gives the standard deviation of the averaged measurements.
Tests used:
Assay in all cases: growth (OD600 after 10 h); higher = more growth (less inhibition)
[1] = test system: E. coli TESEC Alr+ wild-type control; conditions: compound 0.1 mM; raw OD600 reference: median of DMSO wells 0.241, cell-free background 0.041
Experimental: (§1)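 TESEC Mtb Alr E. coli, or the Alr+ wild-type control, in 384-well plates with Prestwick library compounds at 0.1 mM and 1% DMSO, across arabinose induction levels of 1E3 to 1E7 nM. Growth is read as OD600 after 10 h at 37 °C in triplicate biological replicates.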

E. coli TESEC Mtb Alr [2] = conditions: compound 0.1 mM
Experimental: as §1

E. coli TESEC Mtb Asd = conditions: compound 0.1 mM
Experimental: (§2)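 TESEC E. coli strains in which the native enzyme is deleted and replaced by arabinose-inducible Mtb Asd, DapB, CysH or TrpD, each grown in its selective medium. Strains were screened against the Prestwick library at 0.1 mM and 1% DMSO in 384-well format at low and high arabinose induction. Growth is read as OD600 after 10 h in triplicate.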

E. coli TESEC Mtb DapB = conditions: compound 0.1 mM
Experimental: as §2

E. coli TESEC Mtb Alr [3] = conditions: compound 0.1 mM; remark: listed apart in the source
Experimental: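 TESEC Mtb Alr E. coli (ΔaraC ΔtolC ΔentC Δalr ΔdadX, arabinose-inducible Mtb Alr) or the Alr+ wild-type control strain, grown in defined M9-fructose medium without D-alanine in 96-well plates with Prestwick library compounds at 0.1 mM and 1% DMSO. Low Alr induction is 0.1 µM arabinose and high induction is 10 mM arabinose.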

[4] = arabinose 1000 nM, raw OD600 reference: median of DMSO wells 0.294, cell-free background 0.041
[5] = arabinose 10000 nM, raw OD600 reference: median of DMSO wells 0.264, cell-free background 0.041
[6] = arabinose 100000 nM, raw OD600 reference: median of DMSO wells 0.201, cell-free background 0.041
[7] = arabinose 1000000 nM, raw OD600 reference: median of DMSO wells 0.193, cell-free background 0.041
[8] = arabinose 10000000 nM, raw OD600 reference: median of DMSO wells 0.146, cell-free background 0.041
[9] = arabinose induction (level): High, raw OD600 reference: median of DMSO wells 0.331, cell-free background 0.041
[10] = arabinose induction (level): Low, raw OD600 reference: median of DMSO wells 0.417, cell-free background 0.041
[11] = arabinose induction (level): High, raw OD600 reference: median of DMSO wells […], cell-free background 0.041
[12] = arabinose induction (level): Low, raw OD600 reference: median of DMSO wells 0.227, cell-free background 0.041
[13] = arabinose 100 nM, raw OD600 reference: median of DMSO wells 0.413, cell-free background 0.052
[14] = arabinose 10000000 nM, raw OD600 reference: median of DMSO wells […], cell-free background 0.052

| SMILES | growth [1] | growth (E. coli TESEC Mtb Alr [2]; [4]) | growth (E. coli TESEC Mtb Alr [2]; [5]) | growth (E. coli TESEC Mtb Alr [2]; [6]) | growth (E. coli TESEC Mtb Alr [2]; [7]) | growth (E. coli TESEC Mtb Alr [2]; [8]) | growth (E. coli TESEC Mtb Asd; [9]) | growth (E. coli TESEC Mtb Asd; [10]) | growth (E. coli TESEC Mtb DapB; [11]) | growth (E. coli TESEC Mtb DapB; [12]) | growth (E. coli TESEC Mtb Alr [3]; [13]) | growth (E. coli TESEC Mtb Alr [3]; [14]) |
| --- | --- | --- | --- | --- | --- | --- | --- | --- | --- | --- | --- | --- |
| CC(C)(C)NC(=O)[C@@H]1C[C@@H]2CCCC[C@@H]2CN1C[C@@H](O)[C@H](Cc1ccccc1)NC(=O)[C@H](CC(N)=O)NC(=O)c1ccc2ccccc2n1 [Saquinavir mesylate] | 0.072 ± 0.012 | 0.0535 ± 0.0019 | 0.0491 ± 0.0035 | 0.0468 ± 0.0011 | 0.051 ± 0.0027 | 0.0524 ± 0.0032 | 0.0544 ± 0.0037 | 0.0524 ± 0.001 | 0.05287 ± 0.00045 | 0.0578 ± 0.0085 | 0.273 ± 0.11 | 0.0539 ± 0.0034 |
| C[C@@H]1C[C@H]2[C@@H]3CCC4=CC(=O)C=C[C@]4(C)[C@@]3(Cl)[C@@H](O)C[C@]2(C)[C@@]1(OC(=O)c1ccco1)C(=O)CCl [Mometasone furoate] | 0.203 ± 0.0057 | 0.259 ± 0.031 | 0.223 ± 0.011 | 0.161 ± 0.0059 | 0.0878 ± 0.0027 | 0.152 ± 0.013 | 0.198 ± 0.049 | 0.329 ± 0.082 | 0.297 ± 0.12 | 0.212 ± 0.06 | 0.415 ± 0.013 | 0.244 ± 0.0054 |
| C[C@@H](O[C@H]1OCCN(Cc2n[nH]c(=O)[nH]2)[C@H]1c1ccc(F)cc1)c1cc(C(F)(F)F)cc(C(F)(F)F)c1 [Aprepitant] | 0.136 ± 0.0085 | 0.107 ± 0.0059 | 0.116 ± 0.033 | 0.0735 ± 0.0056 | 0.0675 ± 0.0089 | 0.0777 ± 0.0096 | 0.0693 ± 0.0052 | 0.0731 ± 0.019 | 0.128 ± 0.015 | 0.089 ± 0.023 | 0.442 ± 0.012 | 0.0589 ± 0.0033 |
| CC(=O)[C@H]1CC[C@H]2[C@@H]3CCC4=CC(=O)CC[C@]4(C)[C@H]3CC[C@]12C [Progesterone] | 0.139 ± 0.0043 | 0.175 ± 0.01 | 0.234 ± 0.01 | 0.145 ± 0.015 | 0.117 ± 0.0027 | 0.15 ± 0.012 | 0.143 ± 0.0076 | 0.219 ± 0.012 | 0.178 ± 0.015 | 0.182 ± 0.013 | 0.292 ± 0.059 | 0.0648 ± 0.0061 |
| Oc1c(Cl)cc(Cl)c2cccnc12 [Chloroxine] | 0.044 ± 0.00076 | 0.0429 ± 0.00083 | 0.0409 ± 0.00069 | 0.0435 ± 0.00076 | 0.0415 ± 0.00061 | 0.0495 ± 0.00057 | 0.0595 ± 0.0028 | 0.154 ± 0.05 | 0.0813 ± 0.015 | 0.117 ± 0.069 | 0.0554 ± 0.0075 | 0.0726 ± 0.013 |
| CC(c1cc2ccccc2s1)N(O)C(N)=O (configuration not stated) [Zileuton] | 0.229 ± 0.004 | 0.295 ± 0.021 | 0.254 ± 0.011 | 0.223 ± 0.018 | 0.183 ± 0.0054 | 0.151 ± 0.0028 | 0.338 ± 0.022 | 0.352 ± 0.012 | 0.216 ± 0.029 | 0.216 ± 0.017 | 0.403 ± 0.0065 | 0.3407 ± 0.00091 |
| Clc1cc(Cl)c(OCC#CI)cc1Cl [Haloprogin] | 0.128 ± 0.027 | 0.249 ± 0.015 | 0.197 ± 0.0027 | 0.216 ± 0.004 | 0.137 ± 0.0043 | 0.168 ± 0.0052 | 0.242 ± 0.037 | 0.276 ± 0.095 | 0.245 ± 0.04 | 0.259 ± 0.018 | 0.386 ± 0.027 | 0.104 ± 0.0032 |
| NCCCCCC(=O)O [Aminocaproic acid] | 0.249 ± 0.0031 | 0.314 ± 0.019 | 0.257 ± 0.016 | 0.1768 ± 0.00047 | 0.172 ± 0.0099 | 0.161 ± 0.0086 | 0.47 ± 0.023 | 0.438 ± 0.028 | 0.206 ± 0.02 | 0.28 ± 0.025 | 0.407 ± 0.017 | 0.354 ± 0.025 |
| Cc1ccc(C(=O)c2ccc(CC(=O)O)n2C)cc1 [Tolmetin sodium salt dihydrate] | 0.234 ± 0.0061 | 0.281 ± 0.014 | 0.253 ± 0.0051 | 0.169 ± 0.011 | 0.184 ± 0.0077 | 0.1348 ± 0.00087 | 0.432 ± 0.032 | 0.3668 ± 0.0019 | 0.197 ± 0.024 | 0.223 ± 0.028 | 0.387 ± 0.018 | 0.337 ± 0.0088 |
| NS(=O)(=O)c1cc(Cl)c(Cl)c(S(N)(=O)=O)c1 [Dichlorphenamide] | 0.25 ± 0.0031 | 0.298 ± 0.012 | 0.2704 ± 0.0016 | 0.211 ± 0.027 | 0.186 ± 0.011 | 0.131 ± 0.0026 | 0.312 ± 0.027 | 0.456 ± 0.038 | 0.213 ± 0.007 | 0.256 ± 0.026 | 0.402 ± 0.017 | 0.399 ± 0.032 |
| COc1ccccc1OCC(O)CN1CCN(CC(=O)Nc2c(C)cccc2C)CC1 (configuration not stated) [Ranolazine] | 0.207 ± 0.0059 | 0.309 ± 0.036 | 0.285 ± 0.0092 | 0.155 ± 0.012 | 0.178 ± 0.0088 | 0.135 ± 0.0073 | 0.171 ± 0.014 | 0.342 ± 0.085 | 0.174 ± 0.023 | 0.226 ± 0.021 | 0.4233 ± 0.0032 | 0.301 ± 0.014 |
| Cc1c(NC(=O)c2cccnc2)c(=O)n(-c2ccccc2)n1C [Nifenazone] | 0.251 ± 0.0067 | 0.305 ± 0.0092 | 0.27 ± 0.0045 | 0.212 ± 0.024 | 0.183 ± 0.0036 | 0.1554 ± 0.001 | 0.309 ± 0.066 | 0.411 ± 0.1 | 0.192 ± 0.0073 | 0.262 ± 0.065 | 0.413 ± 0.017 | 0.339 ± 0.011 |
| N=C(N)NC(=O)c1nc(Cl)c(N)nc1N [Amiloride hydrochloride dihydrate] | 0.236 ± 0.012 | 0.291 ± 0.021 | 0.257 ± 0.003 | 0.255 ± 0.016 | 0.181 ± 0.0048 | 0.15 ± 0.0063 | 0.387 ± 0.036 | 0.428 ± 0.033 | 0.203 ± 0.0053 | 0.278 ± 0.035 | 0.407 ± 0.014 | 0.392 ± 0.015 |
| COc1ccc2cc([C@@H](C)C(=O)O)ccc2c1 [(R) -Naproxen sodium salt] | 0.263 ± 0.0059 | 0.311 ± 0.018 | 0.275 ± 0.0043 | 0.198 ± 0.0079 | 0.183 ± 0.0045 | 0.141 ± 0.0034 | 0.484 ± 0.02 | 0.341 ± 0.077 | 0.196 ± 0.014 | 0.216 ± 0.052 | 0.408 ± 0.0092 | 0.317 ± 0.0088 |
| CNCC[C@@H](Oc1cccc2ccccc12)c1cccs1 [(R)-Duloxetine hydrochloride] | 0.11 ± 0.038 | 0.0692 ± 0.004 | 0.04907 ± 0.00032 | 0.0556 ± 0.002 | 0.0447 ± 0.0038 | 0.0466 ± 0.0019 | 0.106 ± 0.066 | 0.0934 ± 0.04 | 0.0757 ± 0.0014 | 0.0799 ± 0.007 | 0.4098 ± 0.0032 | 0.272 ± 0.011 |
| Oc1c(I)cc(Cl)c2cccnc12 [Clioquinol] | 0.0473 ± 0.0055 | 0.0429 ± 0.0016 | 0.0409 ± 0.00085 | 0.0461 ± 0.0025 | 0.0417 ± 0.00053 | 0.0513 ± 0.0023 | 0.0601 ± 0.0098 | 0.0661 ± 0.016 | 0.0573 ± 0.0004 | 0.0551 ± 0.0021 | 0.0741 ± 0.02 | 0.0669 ± 0.011 |
